The values below come from PMC7862700, “An all-to-all approach to the identification of sequence-specific readers for epigenetic DNA modifications on cytosine”.

Common to all, as to experiment: DAPPL (digital affinity profiling via proximity ligation, sequencing); 10 mM Tris-HCl pH 7.5, 50 mM NaCl, 1 mM DTT, 4% glycerol, room temperature, 30 min; GST-TFs on glutathione beads, 16-mer random dsDNA library, 0.1% formaldehyde crosslink after washing; high values mean tight binding
The target of one test is T1, FLI1 (Homo sapiens, UniProt Q01543 1-452).
T1 sequence: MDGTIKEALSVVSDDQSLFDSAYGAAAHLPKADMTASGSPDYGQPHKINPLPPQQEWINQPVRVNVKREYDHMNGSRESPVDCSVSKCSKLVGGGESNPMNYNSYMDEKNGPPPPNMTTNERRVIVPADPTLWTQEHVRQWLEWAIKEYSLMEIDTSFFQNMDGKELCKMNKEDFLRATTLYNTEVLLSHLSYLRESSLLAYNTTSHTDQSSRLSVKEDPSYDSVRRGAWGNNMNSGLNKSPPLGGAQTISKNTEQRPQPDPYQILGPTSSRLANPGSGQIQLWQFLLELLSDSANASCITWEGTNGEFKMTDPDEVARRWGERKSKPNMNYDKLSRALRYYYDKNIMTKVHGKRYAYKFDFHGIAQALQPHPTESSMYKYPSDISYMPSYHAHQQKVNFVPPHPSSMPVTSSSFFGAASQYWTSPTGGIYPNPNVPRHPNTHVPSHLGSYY
Particulars: protein: recombinant; tags: N-terminal GST; dsDNA, one strand shown. The procedure, abridged:
(§1)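 Sequencing on an Illumina NextSeq500 followed washing, crosslinking with 0.1% formaldehyde, proximity ligation (BsaI/T4 ligase, 1 h, 37 °C) and PCR amplification of pools that had been incubated for 30 min at room temperature with 200 nmole of a random double-stranded 16-mer DNA library in Tris/NaCl/DTT/glycerol buffer. Each pool held DNA-barcoded human transcription factors, expressed in yeast as GST fusions and captured on glutathione beads, plus a tag-only sample. Binding signal is a hexamer's read frequency for a factor divided by its frequency in the tag-only sample.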

The target of a further test is T2, ELK1 (Homo sapiens, UniProt P19419 1-428).
T2 sequence: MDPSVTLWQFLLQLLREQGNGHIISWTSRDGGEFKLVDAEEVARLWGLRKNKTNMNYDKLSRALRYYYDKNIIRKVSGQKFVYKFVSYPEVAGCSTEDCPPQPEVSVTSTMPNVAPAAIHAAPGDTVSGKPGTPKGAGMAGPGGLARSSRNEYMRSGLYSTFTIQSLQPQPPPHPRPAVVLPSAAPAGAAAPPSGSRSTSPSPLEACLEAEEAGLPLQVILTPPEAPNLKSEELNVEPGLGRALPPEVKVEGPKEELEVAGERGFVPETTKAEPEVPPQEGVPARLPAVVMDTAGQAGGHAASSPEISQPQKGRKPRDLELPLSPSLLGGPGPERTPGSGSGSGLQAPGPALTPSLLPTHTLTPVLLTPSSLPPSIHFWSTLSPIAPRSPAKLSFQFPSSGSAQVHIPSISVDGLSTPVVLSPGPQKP
The settings on record: protein: recombinant; tags: N-terminal GST; dsDNA, one strand shown. An outline of the steps: as §1

The next test deals with T3, GABPA (Homo sapiens, UniProt Q06546 1-454).
T3 sequence: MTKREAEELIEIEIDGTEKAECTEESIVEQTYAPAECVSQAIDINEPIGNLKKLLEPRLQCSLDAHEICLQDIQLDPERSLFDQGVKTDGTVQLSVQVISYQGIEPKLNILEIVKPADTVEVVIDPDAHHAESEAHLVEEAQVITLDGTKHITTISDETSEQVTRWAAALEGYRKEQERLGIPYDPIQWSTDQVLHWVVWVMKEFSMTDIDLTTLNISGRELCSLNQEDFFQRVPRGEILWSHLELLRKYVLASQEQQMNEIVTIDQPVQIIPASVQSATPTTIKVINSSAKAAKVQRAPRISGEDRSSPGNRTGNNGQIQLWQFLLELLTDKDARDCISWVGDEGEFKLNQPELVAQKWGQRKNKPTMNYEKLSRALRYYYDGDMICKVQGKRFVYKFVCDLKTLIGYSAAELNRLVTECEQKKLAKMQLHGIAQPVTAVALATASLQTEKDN
The settings on record: protein: recombinant; tags: N-terminal GST; dsDNA, one strand shown. The procedure, abridged: as §1

For another test, the target named is T4, ERG (Homo sapiens, UniProt P11308 1-479).
T4 sequence: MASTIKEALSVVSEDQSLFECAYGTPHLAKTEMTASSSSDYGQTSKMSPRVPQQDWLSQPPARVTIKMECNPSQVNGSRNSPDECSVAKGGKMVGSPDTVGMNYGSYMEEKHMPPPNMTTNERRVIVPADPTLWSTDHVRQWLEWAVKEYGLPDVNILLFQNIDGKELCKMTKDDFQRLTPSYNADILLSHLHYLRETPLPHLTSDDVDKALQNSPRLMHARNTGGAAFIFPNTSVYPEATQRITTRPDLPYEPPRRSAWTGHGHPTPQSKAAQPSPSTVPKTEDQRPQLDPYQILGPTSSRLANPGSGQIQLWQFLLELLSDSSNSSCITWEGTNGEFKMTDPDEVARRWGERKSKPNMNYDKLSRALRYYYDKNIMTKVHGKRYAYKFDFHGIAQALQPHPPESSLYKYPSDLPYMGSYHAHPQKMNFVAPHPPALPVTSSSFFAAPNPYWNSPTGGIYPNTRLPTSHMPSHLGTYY
The settings on record: protein: recombinant; tags: N-terminal GST; dsDNA, one strand shown. An outline of the steps: as §1

A further test deals with ELF1 (Homo sapiens, UniProt P32519 1-619). The settings on record: protein: recombinant; tags: N-terminal GST; dsDNA, one strand shown. The procedure, abridged:
as §1

The target in a further test is T5, EHF (Homo sapiens, UniProt Q9NZC4 1-300).
T5 sequence: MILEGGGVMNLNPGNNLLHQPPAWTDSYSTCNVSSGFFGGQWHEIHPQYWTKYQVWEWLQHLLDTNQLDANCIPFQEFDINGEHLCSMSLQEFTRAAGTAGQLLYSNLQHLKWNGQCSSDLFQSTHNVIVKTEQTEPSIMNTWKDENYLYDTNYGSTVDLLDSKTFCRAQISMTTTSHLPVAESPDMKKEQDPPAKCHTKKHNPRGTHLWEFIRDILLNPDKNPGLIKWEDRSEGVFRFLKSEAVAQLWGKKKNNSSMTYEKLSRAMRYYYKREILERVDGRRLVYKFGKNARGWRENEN
The settings on record: protein: recombinant; tags: N-terminal GST; dsDNA, one strand shown. An outline of the steps:
as §1

In another test the target is SPI1 (Homo sapiens, UniProt P17947 1-270). Particulars: protein: recombinant; tags: N-terminal GST; dsDNA, one strand shown. An outline of the steps: as §1
The next test has as its target SPIB (Homo sapiens, UniProt Q01892 1-262). Particulars: protein: recombinant; tags: N-terminal GST; dsDNA, one strand shown. The procedure, abridged: as §1
Another test deals with T6, ELK3 (Homo sapiens, UniProt P41970 1-407).
T6 sequence: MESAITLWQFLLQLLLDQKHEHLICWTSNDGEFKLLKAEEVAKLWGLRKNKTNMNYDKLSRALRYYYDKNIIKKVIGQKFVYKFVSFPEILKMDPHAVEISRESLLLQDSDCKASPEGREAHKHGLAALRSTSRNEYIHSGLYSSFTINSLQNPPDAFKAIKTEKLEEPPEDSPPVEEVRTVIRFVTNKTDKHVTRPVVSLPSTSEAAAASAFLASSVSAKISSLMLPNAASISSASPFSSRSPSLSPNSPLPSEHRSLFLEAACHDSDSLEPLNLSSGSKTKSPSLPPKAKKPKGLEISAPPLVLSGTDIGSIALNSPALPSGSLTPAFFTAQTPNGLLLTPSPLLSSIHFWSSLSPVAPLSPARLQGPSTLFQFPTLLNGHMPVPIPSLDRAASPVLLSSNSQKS
The settings on record: protein: recombinant; tags: N-terminal GST; dsDNA, one strand shown. The procedure, abridged: as §1

The next test addresses T7, FEV (Homo sapiens, UniProt Q99581 1-238).
T7 sequence: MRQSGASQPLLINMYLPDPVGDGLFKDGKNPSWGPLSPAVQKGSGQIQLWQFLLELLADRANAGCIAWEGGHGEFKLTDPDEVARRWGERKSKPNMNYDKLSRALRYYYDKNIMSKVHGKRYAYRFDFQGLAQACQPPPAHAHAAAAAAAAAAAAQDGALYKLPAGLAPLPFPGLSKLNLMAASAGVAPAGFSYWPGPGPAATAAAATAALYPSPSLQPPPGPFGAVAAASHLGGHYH
The settings on record: protein: recombinant; tags: N-terminal GST; dsDNA, one strand shown. The procedure, abridged: as §1

The target of the next test is ETV5 (Homo sapiens, UniProt P41161 1-510). Particulars: protein: recombinant; tags: N-terminal GST; dsDNA, one strand shown. An outline of the steps:
as §1

Another test deals with HSF1 (Homo sapiens, UniProt Q00613 1-529). Particulars: protein: recombinant; tags: N-terminal GST; chain copies: 3; dsDNA, one strand shown. The procedure, abridged: as §1
A further test addresses T8, SPIC (Homo sapiens, UniProt Q8N5J4 1-248).
T8 sequence: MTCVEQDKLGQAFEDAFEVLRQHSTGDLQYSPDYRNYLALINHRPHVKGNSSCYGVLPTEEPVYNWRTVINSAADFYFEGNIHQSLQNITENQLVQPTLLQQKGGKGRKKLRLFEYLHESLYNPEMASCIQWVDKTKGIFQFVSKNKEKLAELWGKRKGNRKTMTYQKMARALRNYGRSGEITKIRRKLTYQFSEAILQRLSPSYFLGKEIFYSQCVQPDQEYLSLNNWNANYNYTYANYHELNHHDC
Particulars: protein: recombinant; tags: N-terminal GST; dsDNA, one strand shown. The procedure, abridged: as §1

The target of the next test is ELF4 (Homo sapiens, UniProt Q99607 1-663). Particulars: protein: recombinant; tags: N-terminal GST; dsDNA, one strand shown. An outline of the steps:
as §1

For the next test, the target named is T9, ELK4 (Homo sapiens, UniProt P28324-2 1-405).
T9 sequence: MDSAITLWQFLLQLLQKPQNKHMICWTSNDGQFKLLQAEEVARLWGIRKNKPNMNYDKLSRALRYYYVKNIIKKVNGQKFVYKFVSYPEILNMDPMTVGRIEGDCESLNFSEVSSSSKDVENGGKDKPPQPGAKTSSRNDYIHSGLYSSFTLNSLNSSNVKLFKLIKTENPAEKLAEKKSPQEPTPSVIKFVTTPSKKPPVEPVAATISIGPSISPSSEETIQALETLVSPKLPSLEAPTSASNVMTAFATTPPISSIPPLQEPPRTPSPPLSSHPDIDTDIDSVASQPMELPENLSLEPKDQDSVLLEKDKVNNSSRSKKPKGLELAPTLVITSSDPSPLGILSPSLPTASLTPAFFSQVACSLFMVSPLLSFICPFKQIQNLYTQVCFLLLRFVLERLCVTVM
The settings on record: protein: recombinant; tags: N-terminal GST; dsDNA, one strand shown. The procedure, abridged:
as §1

For the next test, the target named is T10, ETV2 (Homo sapiens, UniProt O00321 1-342).
T10 sequence: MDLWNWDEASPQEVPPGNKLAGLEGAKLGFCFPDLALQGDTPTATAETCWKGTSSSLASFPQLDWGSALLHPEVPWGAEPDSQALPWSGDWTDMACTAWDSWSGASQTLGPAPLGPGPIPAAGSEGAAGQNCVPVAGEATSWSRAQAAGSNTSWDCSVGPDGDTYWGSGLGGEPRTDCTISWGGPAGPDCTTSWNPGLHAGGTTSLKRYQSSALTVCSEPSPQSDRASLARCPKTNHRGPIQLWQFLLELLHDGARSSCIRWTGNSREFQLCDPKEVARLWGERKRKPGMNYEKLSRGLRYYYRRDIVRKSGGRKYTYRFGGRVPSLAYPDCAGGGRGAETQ
Particulars: protein: recombinant; tags: N-terminal GST; dsDNA, one strand shown. An outline of the steps: as §1

For the next test, the target named is T11, ELF3 (Homo sapiens, UniProt P78545 1-371).
T11 sequence: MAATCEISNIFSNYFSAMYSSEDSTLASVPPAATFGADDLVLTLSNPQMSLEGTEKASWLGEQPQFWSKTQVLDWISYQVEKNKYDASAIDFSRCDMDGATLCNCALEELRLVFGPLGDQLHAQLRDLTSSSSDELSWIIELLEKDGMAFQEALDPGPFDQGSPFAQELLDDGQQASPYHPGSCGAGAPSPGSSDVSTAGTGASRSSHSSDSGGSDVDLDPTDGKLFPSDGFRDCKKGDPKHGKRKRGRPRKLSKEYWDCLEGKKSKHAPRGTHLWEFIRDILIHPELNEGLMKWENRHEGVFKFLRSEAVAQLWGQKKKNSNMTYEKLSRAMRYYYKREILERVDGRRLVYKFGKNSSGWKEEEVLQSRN
Particulars: protein: recombinant; tags: N-terminal GST; dsDNA, one strand shown. An outline of the steps:
as §1

The target in the next test is ETV1 (Homo sapiens, UniProt P50549 1-477). Particulars: protein: recombinant; tags: N-terminal GST; dsDNA, one strand shown. The procedure, abridged: as §1
ETV1, sequence (P50549 whole entry): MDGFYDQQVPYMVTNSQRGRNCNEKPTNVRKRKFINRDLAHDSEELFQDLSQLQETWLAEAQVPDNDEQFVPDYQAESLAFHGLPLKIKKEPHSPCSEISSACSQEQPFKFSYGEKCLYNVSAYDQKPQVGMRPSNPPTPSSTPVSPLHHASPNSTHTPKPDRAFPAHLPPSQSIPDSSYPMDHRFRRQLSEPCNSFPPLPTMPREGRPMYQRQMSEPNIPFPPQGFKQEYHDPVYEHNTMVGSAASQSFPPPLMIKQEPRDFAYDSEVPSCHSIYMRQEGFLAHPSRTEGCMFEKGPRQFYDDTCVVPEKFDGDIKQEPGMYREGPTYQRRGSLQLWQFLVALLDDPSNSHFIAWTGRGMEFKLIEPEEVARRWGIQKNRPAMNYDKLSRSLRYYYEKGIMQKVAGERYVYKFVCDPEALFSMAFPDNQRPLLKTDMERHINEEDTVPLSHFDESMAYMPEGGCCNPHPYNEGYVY

SPIB, sequence (Q01892 whole entry): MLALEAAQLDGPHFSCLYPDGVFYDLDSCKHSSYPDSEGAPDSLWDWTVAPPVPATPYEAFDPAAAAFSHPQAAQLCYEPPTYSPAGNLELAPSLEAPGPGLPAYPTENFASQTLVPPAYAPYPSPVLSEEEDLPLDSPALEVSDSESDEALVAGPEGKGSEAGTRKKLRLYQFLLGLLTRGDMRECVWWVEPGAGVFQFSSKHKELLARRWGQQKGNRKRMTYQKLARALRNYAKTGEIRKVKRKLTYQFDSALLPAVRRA
ELF4, sequence (Q99607 whole entry): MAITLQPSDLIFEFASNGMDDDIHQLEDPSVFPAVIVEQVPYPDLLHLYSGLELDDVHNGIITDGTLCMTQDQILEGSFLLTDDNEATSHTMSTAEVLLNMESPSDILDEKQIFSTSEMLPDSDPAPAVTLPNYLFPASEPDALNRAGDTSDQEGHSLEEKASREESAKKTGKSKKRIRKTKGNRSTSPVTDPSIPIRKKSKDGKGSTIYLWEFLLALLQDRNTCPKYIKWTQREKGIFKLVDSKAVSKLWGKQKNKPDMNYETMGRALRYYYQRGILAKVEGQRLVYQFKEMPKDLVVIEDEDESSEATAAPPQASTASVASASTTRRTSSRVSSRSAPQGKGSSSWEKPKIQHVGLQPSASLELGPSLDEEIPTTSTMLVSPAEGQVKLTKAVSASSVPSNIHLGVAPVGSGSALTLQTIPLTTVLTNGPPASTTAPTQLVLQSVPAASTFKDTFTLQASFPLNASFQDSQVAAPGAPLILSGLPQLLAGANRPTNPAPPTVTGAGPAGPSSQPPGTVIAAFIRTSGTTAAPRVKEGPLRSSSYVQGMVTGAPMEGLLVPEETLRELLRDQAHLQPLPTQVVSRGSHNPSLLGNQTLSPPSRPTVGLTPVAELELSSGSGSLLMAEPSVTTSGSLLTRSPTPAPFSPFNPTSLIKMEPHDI
HSF1, sequence (Q00613 whole entry): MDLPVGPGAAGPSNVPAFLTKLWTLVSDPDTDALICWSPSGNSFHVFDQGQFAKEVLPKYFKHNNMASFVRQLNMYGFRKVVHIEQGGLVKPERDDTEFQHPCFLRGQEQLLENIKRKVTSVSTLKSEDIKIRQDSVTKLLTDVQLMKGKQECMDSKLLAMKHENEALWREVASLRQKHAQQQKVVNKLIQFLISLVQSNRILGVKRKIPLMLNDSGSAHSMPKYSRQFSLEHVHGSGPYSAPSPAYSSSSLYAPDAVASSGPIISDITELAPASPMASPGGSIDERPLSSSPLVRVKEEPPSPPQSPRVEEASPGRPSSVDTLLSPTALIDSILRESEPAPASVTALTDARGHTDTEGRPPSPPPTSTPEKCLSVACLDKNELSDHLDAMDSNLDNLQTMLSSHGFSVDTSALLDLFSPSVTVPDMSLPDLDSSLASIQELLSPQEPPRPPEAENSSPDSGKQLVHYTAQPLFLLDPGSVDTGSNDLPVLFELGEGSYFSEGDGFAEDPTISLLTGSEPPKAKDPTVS
ETV5, sequence (P41161 whole entry): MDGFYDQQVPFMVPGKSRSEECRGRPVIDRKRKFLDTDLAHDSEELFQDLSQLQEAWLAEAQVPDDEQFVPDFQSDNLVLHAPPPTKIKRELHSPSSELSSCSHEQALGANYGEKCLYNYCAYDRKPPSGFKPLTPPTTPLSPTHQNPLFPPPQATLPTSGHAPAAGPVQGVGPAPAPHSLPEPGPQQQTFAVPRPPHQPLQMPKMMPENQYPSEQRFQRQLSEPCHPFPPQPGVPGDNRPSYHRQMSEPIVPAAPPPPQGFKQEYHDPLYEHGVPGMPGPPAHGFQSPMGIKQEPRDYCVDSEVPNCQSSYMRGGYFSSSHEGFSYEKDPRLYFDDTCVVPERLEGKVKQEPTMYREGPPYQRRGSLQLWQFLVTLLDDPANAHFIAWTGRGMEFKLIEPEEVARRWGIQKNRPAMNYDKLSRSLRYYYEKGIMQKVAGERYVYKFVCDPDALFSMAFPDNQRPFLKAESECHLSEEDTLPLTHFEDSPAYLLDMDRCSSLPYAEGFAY
ELF1, sequence (P32519 whole entry): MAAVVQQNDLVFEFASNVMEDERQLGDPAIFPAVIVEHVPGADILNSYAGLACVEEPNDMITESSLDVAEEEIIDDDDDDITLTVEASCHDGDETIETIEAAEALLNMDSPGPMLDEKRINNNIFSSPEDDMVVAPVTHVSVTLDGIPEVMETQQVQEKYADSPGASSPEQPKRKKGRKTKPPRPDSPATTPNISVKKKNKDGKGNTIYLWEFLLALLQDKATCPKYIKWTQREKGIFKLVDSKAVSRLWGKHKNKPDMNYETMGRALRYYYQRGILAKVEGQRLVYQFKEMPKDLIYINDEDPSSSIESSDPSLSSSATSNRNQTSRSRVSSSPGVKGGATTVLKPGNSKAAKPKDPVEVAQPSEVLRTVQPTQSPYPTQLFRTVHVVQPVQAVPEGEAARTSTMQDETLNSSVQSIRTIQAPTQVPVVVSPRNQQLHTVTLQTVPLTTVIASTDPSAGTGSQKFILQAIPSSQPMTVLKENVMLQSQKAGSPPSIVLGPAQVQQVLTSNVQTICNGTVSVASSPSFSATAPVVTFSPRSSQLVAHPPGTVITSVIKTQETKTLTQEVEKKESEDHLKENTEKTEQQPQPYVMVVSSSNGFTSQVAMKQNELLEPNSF

For GGAACT, the binding signal with FLI1 was 1.83 fold enrichment (6-mer frequency, TF over GST control); with ELK1 it was 1.8 fold enrichment (6-mer frequency, TF over GST control); in the test with GABPA, 1.61 fold enrichment (6-mer frequency, TF over GST control); with ERG, 1.89 fold enrichment (6-mer frequency, TF over GST control); in the test with ELF1, 1.72 fold enrichment (6-mer frequency, TF over GST control); with EHF, 1.8 fold enrichment (6-mer frequency, TF over GST control). For the same sequence, the binding signal in the test with SPI1 is 2.42 fold enrichment (6-mer frequency, TF over GST control); in the test with SPIB, 2.03 fold enrichment (6-mer frequency, TF over GST control); with ELK3, 1.7 fold enrichment (6-mer frequency, TF over GST control); with FEV it was 1.72 fold enrichment (6-mer frequency, TF over GST control); in the test with ETV5 it was 1.96 fold enrichment (6-mer frequency, TF over GST control); with HSF1, 1.31 fold enrichment (6-mer frequency, TF over GST control). The binding signal is 2.08 fold enrichment (6-mer frequency, TF over GST control) with SPIC; 1.55 fold enrichment (6-mer frequency, TF over GST control) with ELF4; 1.49 fold enrichment (6-mer frequency, TF over GST control) with ELK4; 1.89 fold enrichment (6-mer frequency, TF over GST control) in the test with ETV2; 1.87 fold enrichment (6-mer frequency, TF over GST control) in the test with ELF3; 2.03 fold enrichment (6-mer frequency, TF over GST control) with ETV1.
